PubChem BioAssay
Activity calls are given as the source filed them. Unless noted, how the calls were made is not given here.

Key:
[1] = system: Wnt5a (protein binding on small-molecule microarray); assay: small molecules binding Wnt5a protein – biophysical, small-molecule microarray, 635/667 nm fluorescence, primary screen (AID 1142); conditions: 635 nm fluorescence, higher = more signal;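 further: fluorescence read at 667 nm with signal to noise per printed feature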
[2] = ATP-based viability of Huh7 replicon cells – cell-based, CellTiter-Glo luminescence, basal, 48 h, cytotoxicity control for HCV replication inhibitor project, primary screen (AID 1143); conditions: higher = more signal, called active from +8 up or from −8 down;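 further: Huh7 hepatoma cells carrying a hepatitis C replication reporter with no stimulus; test concentration not given here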
[3] = Pseudomonas biofilm growth suppression – PAO1 strain, BacTiter-Glo luminescence, LB-PBS, primary screen (AID 1144); conditions: P. aeruginosa PAO1 biofilm, 12 h, higher = more signal
[4] = basal CRE-LacZ reporter activity in PC12 – cell-based, unstimulated, primary screen (AID 1145); conditions: no forskolin, luminescence, 4.5 h, higher = more signal, called active from +8 up or from −8 down
[5] = forskolin-driven CRE-LacZ activity in PC12 – cell-based, CRE-LacZ reporter, forskolin-stimulated, primary screen (AID 1146); conditions: luminescence, 4.5 h, higher = more signal, called active from +8 up or from −8 down;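 further: PC12 cells with 6xCRE LacZ reporter stimulated by forskolin 10 µM; beta-galactosidase reporter signal reflecting CREB driven transcription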
[6] = target: Streptavidin (Streptomyces avidinii) (UniProt P22629); assay: compounds binding control protein streptavidin – biophysical, small-molecule microarray, 635/667 nm fluorescence, artefact control for SMM compound annotation, primary screen (AID 1147); conditions: higher = more signal;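 further: signal reflects streptavidin binding to arrayed compounds as a control protein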
Sequence of Streptavidin (Streptomyces avidinii) (P22629 whole entry, looked up): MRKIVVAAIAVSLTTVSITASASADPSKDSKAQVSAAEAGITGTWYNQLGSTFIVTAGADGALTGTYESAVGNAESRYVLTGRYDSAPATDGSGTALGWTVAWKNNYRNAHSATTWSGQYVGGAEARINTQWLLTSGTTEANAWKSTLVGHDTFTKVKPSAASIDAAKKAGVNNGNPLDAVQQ

[7] = probe aInhba binding on compound microarray – biochemical, small-molecule microarray, 635/667 nm fluorescence, primary screen (AID 1148); conditions: higher = more signal;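 further: score merges 667nm spot fluorescence with signal-to-noise for antibody binding to printed compounds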
[8] = target: Torsin-1A (Homo sapiens) (UniProt O14656); assay: TOR1A wild-type binding on microarray – cell lysate, small-molecule microarray, lysate, 635/667 nm, primary screen (AID 1149); conditions: COS7 hTOR1A-WT lysate, 635 nm fluorescence, higher = more signal
Sequence of Torsin-1A (Homo sapiens) (O14656 whole entry, looked up): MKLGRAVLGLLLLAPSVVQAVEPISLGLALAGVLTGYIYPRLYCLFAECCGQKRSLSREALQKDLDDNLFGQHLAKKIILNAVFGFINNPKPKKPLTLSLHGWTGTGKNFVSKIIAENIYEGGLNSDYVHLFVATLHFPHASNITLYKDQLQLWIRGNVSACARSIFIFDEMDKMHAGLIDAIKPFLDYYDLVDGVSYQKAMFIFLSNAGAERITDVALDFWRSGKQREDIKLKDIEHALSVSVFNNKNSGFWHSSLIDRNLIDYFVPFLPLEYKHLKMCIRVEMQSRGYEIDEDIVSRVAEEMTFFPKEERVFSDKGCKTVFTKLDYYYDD

[9] = target: Torsin-1A (Homo sapiens) (UniProt O14656); assay: torsin A mutant lysate binding on microarrays – cell lysate, small-molecule microarray, COS7 lysate, 635/667 nm fluorescence, primary screen (AID 1150); conditions: COS7 hTOR1A mutant lysate, 635 nm fluorescence, higher = more signal;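 further: score pools 667 nm emission and signal to noise measuring lysate protein binding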
[10] = system: Sonic hedgehog protein (Shh); assay: Sonic hedgehog microarray binding compounds – biochemical, small-molecule microarray, 635/667 nm fluorescence, primary screen (AID 1151); conditions: 635 nm fluorescence, higher = more signal;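 further: Shh protein binding to compounds spotted on small-molecule microarray slides; score combines spot fluorescence intensity with signal-to-noise across triplicate slides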
[11] = optical density shifts of acrAB sulA E. coli – strain DRC41, OD650, 48 h, E. coli filamentation inducer project, primary screen (AID 1152); conditions: higher = more signal, called active from +8 up or from −8 down;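 further: E. coli MC1000 strain DRC41 lacking acrAB efflux pump and sulA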
[12] = probe aLefty1 binding on compound microarray – biochemical, small-molecule microarray, 635/667 nm fluorescence, primary screen (AID 1153); conditions: higher = more signal;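 further: score merges spot fluorescence with signal-to-noise ratio from the scanned slide images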
[13] = plasmodial surface anion channel blockers, osmotic lysis – cell-based, P. falciparum Indochina, OD700, 1 h, primary screen (AID 1154); conditions: P. falciparum Indochina infected RBC osmotic lysis, higher = more signal, called active from +8 up or from −8 down
[14] = plasmodial surface anion channel blockers, osmotic lysis – cell-based, P. falciparum Indochina, OD700, 2 h, primary screen (AID 1155);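 further: lysis reports solute entry through the parasite surface anion channel PSAC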; conditions: P. falciparum Indochina infected erythrocytes, higher = more signal, called active from +8 up or from −8 down
[15] = changes in parasitized red cell lysis, either direction – P. falciparum Indochina, OD700, 3 h, PSAC antagonist project, primary screen (AID 1156); conditions: P. falciparum-infected erythrocytes, osmotic lysis, higher = more signal, called active from +8 up or from −8 down
[16] = plasmodial surface anion channel blockers, osmotic lysis – cell-based, P. falciparum Indochina, OD700, 18 h, primary screen (AID 1157); conditions: P. falciparum Indochina infected erythrocytes, osmotic lysis OD700, 18 h; higher = more signal, called active from +8 up or from −8 down
[17] = S6 kinase pathway phospho-S6 level changes – cell-based, A549, cytoblot, luminescence, serum-stimulated, primary screen (AID 1158); conditions: 5 h, higher = more signal;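 further: serum-stimulated A549 lung adenocarcinoma cells; signal is phosphorylated S6 detected by cytoblot immunostaining with HRP secondary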
[18] = target: NADPH oxidase 2 (Homo sapiens) (UniProt P04839); assay: compounds shifting NOX2 Amplex Red fluorescence – cell-based, HEK293-NOX2, PMA-stimulated, NOX inhibitor project, primary screen (AID 1159); conditions: 45 min, higher = more signal, called active from +8 up or from −8 down; further: test concentration not given here
Sequence of NADPH oxidase 2 (Homo sapiens) (P04839 whole entry, looked up): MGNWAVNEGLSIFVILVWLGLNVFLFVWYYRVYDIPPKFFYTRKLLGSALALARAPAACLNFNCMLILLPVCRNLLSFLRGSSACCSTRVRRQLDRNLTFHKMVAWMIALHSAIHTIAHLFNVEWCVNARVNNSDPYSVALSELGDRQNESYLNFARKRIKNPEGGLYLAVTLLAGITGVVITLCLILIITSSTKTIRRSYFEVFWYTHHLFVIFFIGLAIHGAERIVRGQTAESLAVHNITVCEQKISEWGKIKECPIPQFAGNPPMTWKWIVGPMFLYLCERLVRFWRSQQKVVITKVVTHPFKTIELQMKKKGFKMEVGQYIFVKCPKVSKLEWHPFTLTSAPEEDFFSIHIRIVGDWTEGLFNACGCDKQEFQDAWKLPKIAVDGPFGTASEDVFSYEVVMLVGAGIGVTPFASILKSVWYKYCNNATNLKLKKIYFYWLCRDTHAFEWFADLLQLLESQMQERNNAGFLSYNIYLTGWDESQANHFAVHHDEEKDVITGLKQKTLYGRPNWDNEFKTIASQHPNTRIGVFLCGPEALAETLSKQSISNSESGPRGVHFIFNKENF

[19] = target: NADPH oxidase 4 (Homo sapiens) (UniProt Q9NPH5); assay: compounds shifting NOX4 Amplex Red fluorescence – cell-based, HEK293-NOX4, tetracycline-induced, NOX inhibitor project, primary screen (AID 1160); conditions: HEK293-NOX4, Amplex Red H2O2 fluorescence, 45 min; higher = more signal, called active from +8 up or from −8 down
Sequence of NADPH oxidase 4 (Homo sapiens) (Q9NPH5 whole entry, looked up): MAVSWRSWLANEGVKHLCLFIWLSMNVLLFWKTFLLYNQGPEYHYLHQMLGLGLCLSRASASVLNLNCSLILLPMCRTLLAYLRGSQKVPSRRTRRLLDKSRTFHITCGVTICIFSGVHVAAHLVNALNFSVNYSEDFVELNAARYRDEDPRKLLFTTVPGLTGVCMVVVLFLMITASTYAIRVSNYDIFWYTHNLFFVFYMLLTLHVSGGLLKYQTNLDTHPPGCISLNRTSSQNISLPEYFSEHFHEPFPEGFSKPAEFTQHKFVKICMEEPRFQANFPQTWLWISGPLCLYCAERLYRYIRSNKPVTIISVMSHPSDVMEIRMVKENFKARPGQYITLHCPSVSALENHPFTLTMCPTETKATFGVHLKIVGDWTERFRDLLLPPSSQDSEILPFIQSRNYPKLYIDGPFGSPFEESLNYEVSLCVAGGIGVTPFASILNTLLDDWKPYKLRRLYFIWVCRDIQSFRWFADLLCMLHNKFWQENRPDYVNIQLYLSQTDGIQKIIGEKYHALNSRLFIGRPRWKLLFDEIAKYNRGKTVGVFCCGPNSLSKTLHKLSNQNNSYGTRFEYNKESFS

[20] = target: NADPH oxidase 5 (Homo sapiens) (UniProt Q96PH1); assay: compounds shifting NOX5 Amplex Red fluorescence – cell-based, HEK293-NOX5, NOX inhibitor project, primary screen (AID 1161); conditions: HEK293-NOX5, ionomycin, 45 min, higher = more signal
Sequence of NADPH oxidase 5 (Homo sapiens) (Q96PH1 whole entry, looked up): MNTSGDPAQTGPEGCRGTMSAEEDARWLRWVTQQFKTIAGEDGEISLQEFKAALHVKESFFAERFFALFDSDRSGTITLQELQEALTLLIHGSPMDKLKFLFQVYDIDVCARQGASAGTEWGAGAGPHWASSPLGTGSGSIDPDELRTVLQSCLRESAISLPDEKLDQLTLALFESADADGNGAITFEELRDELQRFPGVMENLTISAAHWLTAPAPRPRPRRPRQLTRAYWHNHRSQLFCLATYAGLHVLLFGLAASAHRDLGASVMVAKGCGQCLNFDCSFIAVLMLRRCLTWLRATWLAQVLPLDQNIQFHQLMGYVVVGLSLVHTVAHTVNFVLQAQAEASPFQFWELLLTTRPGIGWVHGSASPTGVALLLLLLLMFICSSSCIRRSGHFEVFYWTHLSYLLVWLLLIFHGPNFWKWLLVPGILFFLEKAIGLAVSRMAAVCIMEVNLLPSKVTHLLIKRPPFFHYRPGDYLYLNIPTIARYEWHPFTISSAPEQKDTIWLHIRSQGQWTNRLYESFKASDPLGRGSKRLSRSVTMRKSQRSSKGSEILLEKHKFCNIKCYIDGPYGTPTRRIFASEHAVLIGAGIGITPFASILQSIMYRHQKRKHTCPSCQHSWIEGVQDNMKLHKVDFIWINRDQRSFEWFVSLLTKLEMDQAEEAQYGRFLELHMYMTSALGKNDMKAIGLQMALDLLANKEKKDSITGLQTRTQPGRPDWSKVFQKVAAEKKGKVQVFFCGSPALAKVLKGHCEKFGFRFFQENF

SMILES | composite z-score [1] | z-score [2] | z-score [3] | z-score [4] | z-score [5] | composite z-score [6] | composite z-score [7] | composite z-score [8] | composite z-score [9] | composite z-score [10] | z-score [11] | composite z-score [12] | z-score [13] | z-score [14] | z-score [15] | z-score [16] | z-score [17] | z-score [18] | z-score [19] | z-score [20]
C=CC[C@]1(C(=O)NCC(O)CO)N=C(c2ccc(OCCCO)cc2)O[C@H]1c1ccccc1N=[N+]=[N-] (stereo not given in full) | 0.257 | -1.4 (inactive) | -0.323 (inactive) | 1.24 (inactive) | -0.652 (inactive) | 1.4 | 0.215 | 0.16 | 1.46 | -0.723 | 0.33 (inactive) | 0.658 | 34.3 (active) | 30.5 (active) | 2 (inactive) | 7.28 (inactive) | -0.33 | -0.357 (inactive) | 1.74 (inactive) | 0.781
C[C@H]1NC(=O)C([C@@H](C)OCc2ccccc2)NC(=O)[C@@]23C(=O)N[C@@H](Cc4ccccc4)C2[C@H](C)[C@@]2(C)O[C@H]2C3/C=C/CC/C=C/CNC1=O (stereo not given in full) | -0.108 | -1.24 (inactive) | 1.27 (inactive) | 4.21 (inactive) | -1.16 (inactive) | -0.0311 | -0.122 | -0.0252 | 0.212 | 0.778 | 1.85 (inactive) | -0.0094 | 1.79 (inactive) | 0.76 (inactive) | 0.89 (inactive) | 0.107 (inactive) | 0.888 | 1.24 (inactive) | -0.179 (inactive) | 0.815
C#CCOC(=O)N[C@H](C=CCCCC)c1ccccc1 | -0.0582 | -0.342 (inactive) | -0.604 (inactive) | 0.197 (inactive) | 0.488 (inactive) | 0.335 | 0.0714 | 0.28 | 0.0584 | -0.13 | -0.288 (inactive) | 0.289 | 0.801 (inactive) | 0.852 (inactive) | 0.599 (inactive) | 0.715 (inactive) | -0.469 | 0.877 (inactive) | -0.194 (inactive) | -0.212
CC(C)c1ccc(NN2C(C(O)c3cccs3)C=CC3C(=O)N(c4ccccc4)C(=O)C32)cc1 (stereo not given) | 0.119 | -0.506 (inactive) | -0.579 (inactive) | 0.812 (inactive) | 0.311 (inactive) | 1.78 | 0.152 | 0.248 | 0.182 | -0.04 | -1.5 (inactive) | 0.498 | 3.11 (inactive) | 0.962 (inactive) | 0.566 (inactive) | 0.899 (inactive) | -1.16 | -1.11 (inactive) | -3.51 (inactive) | -2.9
CC(C)(C)OC(=O)CC[C@]1(C(=O)O)COC(c2ccc(OCCCO)cc2)=N1 | -0.0943 | 0.61 (inactive) | 0.178 (inactive) | 0.694 (inactive) | 0.506 (inactive) | 0.142 | -0.0589 | 0.676 | 1.08 | -2.07 | -0.283 (inactive) | 0.126 | 2.54 (inactive) | -0.0827 (inactive) | 0.091 (inactive) | 0.0515 (inactive) | -0.426 | 0.0212 (inactive) | 0.624 (inactive) | 0.487
CCCCC(=C=CC[C@H](O)c1ccccc1OCCO)C[C@H](O)c1ccccn1 | -0.135 | -0.392 (inactive) | -0.0512 (inactive) | 6.34 (inactive) | -0.872 (inactive) | 0.597 | -0.0762 | 0.718 | 1.01 | 1.4 | 1.47 (inactive) | -0.0536 | 4.7 (inactive) | 1.16 (inactive) | 2.3 (inactive) | 0.576 (inactive) | 0.822 | -0.778 (inactive) | -0.193 (inactive) | -1.37
COC(=O)[C@@]1(Cc2ccccc2)[C@H]2c3cc(C(=O)N(C)C)n(Cc4ccc(O)c(OC)c4)c3C[C@H]2CN1C(=O)c1ccccc1 | 0.672 | -4.52 (inactive) | -0.886 (inactive) | -0.565 (inactive) | 0.883 (inactive) | 0.468 | 0.877 | 0.698 | 1.06 | -0.851 | -0.404 (inactive) | 0.774 | 2.41 (inactive) | -0.214 (inactive) | 0.158 (inactive) | -1.32 (inactive) | 1.67 | -4.69 (inactive) | -6.03 (inactive) | -6.08
O=C1c2ccccc2[C@](Cc2ccccc2I)(C(=O)NC2CC2)[C@H](c2ccc(CO)cc2)N1Cc1ccccc1Cl | 0.805 | -0.77 (inactive) | 0.167 (inactive) | 0.468 (inactive) | -0.159 (inactive) | 0.191 | 0.168 | 0.501 | 1.04 | 1 | -1.03 (inactive) | 0.44 | 8.39 (active) | 0.825 (inactive) | 2.82 (inactive) | 0.966 (inactive) | -0.283 | 0.717 (inactive) | 0.466 (inactive) | 0.739
O=C1NC(=O)C2C1C=CC(C(O)c1ccc3c(c1)OCO3)N2Nc1ccc(Cl)cc1Cl (stereo not given) | -0.002 | -0.0416 (inactive) | -0.238 (inactive) | 0.0501 (inactive) | -0.329 (inactive) | 0.347 | 0.249 | 0.0858 | -0.446 | -0.116 | -3.85 (inactive) | 0.0861 | 7.58 (inactive) | 1.84 (inactive) | -0.254 (inactive) | 1.56 (inactive) | -0.593 | -0.0436 (inactive) | -5.24 (inactive) | -3.26
